Rows were chosen to be rich in hits. Some 1.2% of all compounds tested hit in one or more screens of this group.
gsp antagonist – gsp mutant antagonism. gsp-mutant cells, cAMP HTRF, 30 min. Potency, µM (highest dose often 76.9 µM), without a hit: top-dose activity change, negative = inhibition, actives largely listed as inhibitors. hit rate 0.4% among 340,000. AID 624288; calls by dose curve; cell line not stated here;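 also: intracellular cAMP measured with PDE inhibitor Ro 20-1724 present during compound exposure; potency is read from the fitted curve at half-maximal effect; % is scaled to controls: 0 for no effect and ±100 for the full control effect; nearly all actives have a fitted effect of over 65% in size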
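G418-selected cells were plated in DMEM/10% FBS for 16-24 h at 37C, then treated with compounds plus the PDE inhibitor […] (300 uM solution added) for 30 min at 37C. Intracellular cAMP was measured by HTRF after 30 min lysis at room temperature.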
Akt phos inh – inhibitors of Akt phosphorylation; Neuro2A IGF-stimulated pAkt S473 HTRF, 20 min; stronger effect = lower value; activity change, % for hits at 50 µM; hit rate 0.32% among 360,000; AID 651550; in the data active = activity change below about -80%; inconclusive = mostly about -51% to -80%; also: % is scaled to controls: 0 for no effect and ±100 for the full control effect
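Neuro2A cells in DMEM with 0.5% FBS, overnight at 37 deg C, given compound at single 50 µM final, then IGF (6 nM final) for 20 min at 37 deg C. Lysed; phospho-Akt Ser473 by HTRF after 24 h, 665/615 ratio.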
RXFP1 antag – blocks the human relaxin receptor RXFP1 | AID 1259400 | activity change, negative = inhibition, % at 57.5 µM | hit rate 0.59% among 350,000 | Q9HBX9 | HEK293-RXFP1, relaxin-stimulated cAMP HTRF, 30 min; stronger effect = lower value;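 active = activity change of -60% or lower, but not beyond a set lower limit; inconclusive = change between -60% and -40%, or beyond the set limit; inactive = change above -40%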; also: % is scaled to controls: 0 for no effect and ±100 for the full control effect
Target sequence (Q9HBX9 whole entry, looked up): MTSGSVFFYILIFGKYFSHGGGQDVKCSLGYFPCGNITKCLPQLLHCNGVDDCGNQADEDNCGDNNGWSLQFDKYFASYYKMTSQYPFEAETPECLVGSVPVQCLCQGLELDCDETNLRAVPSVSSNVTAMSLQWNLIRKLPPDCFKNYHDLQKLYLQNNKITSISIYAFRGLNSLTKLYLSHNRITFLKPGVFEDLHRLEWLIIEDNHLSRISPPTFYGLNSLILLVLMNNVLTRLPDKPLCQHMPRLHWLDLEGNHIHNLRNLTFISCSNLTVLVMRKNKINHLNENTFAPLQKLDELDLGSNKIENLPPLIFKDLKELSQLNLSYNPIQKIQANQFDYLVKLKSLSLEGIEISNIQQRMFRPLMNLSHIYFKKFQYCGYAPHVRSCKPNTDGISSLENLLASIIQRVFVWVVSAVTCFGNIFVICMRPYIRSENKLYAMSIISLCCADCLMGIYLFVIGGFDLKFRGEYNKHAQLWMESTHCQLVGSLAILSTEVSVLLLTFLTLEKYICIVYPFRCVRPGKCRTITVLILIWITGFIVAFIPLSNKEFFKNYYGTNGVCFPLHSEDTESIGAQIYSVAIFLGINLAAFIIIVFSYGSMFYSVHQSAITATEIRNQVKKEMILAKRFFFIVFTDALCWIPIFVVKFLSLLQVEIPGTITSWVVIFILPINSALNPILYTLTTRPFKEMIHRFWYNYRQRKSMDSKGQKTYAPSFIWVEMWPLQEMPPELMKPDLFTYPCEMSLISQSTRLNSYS
gsp agonist – gsp mutant agonism. gsp mutant cells, cAMP HTRF, 30 min. Potency, µM (highest dose often 76.9 µM), without a hit: at the highest dose activation (cAMP increase), most hits filed as activators. hit rate 0.13% among 340,000. AID 624287; active = well fitted activation curve with a large enough effect; inconclusive = small, poorly fitted or top-dose-only effect, or another doubt; inactive = no such curve, though single readings can be large or run the other way; cell line not stated here;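 also: phosphodiesterase inhibitor Ro 20-1724 added with compounds to block cAMP breakdown; potency is read from the fitted curve at half-maximal effect; nearly all actives have a fitted effect of over 60% in size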
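Cells stably selected in G418 were plated at 2000/well, grown 16-24 hr, then given compounds in DMSO with the PDE inhibitor […] (300 uM solution added) for 30 min at 37C; cAMP was read by HTRF.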
RXFP1 ag – RXFP1 (human) receptor agonism; hit rate 0.3% among 370,000; AID 2676; HEK293T-RXFP1 cAMP TR-FRET, 30 min; response scale: percent of porcine relaxin response, buffer zero; Potency, µM (titrated, usually from 57.5 µM), inactives show at the highest dose activation, actives largely listed as activators; Q9HBX9; active = well fitted activation curve with a large enough effect; inconclusive = small, poorly fitted or top-dose-only effect; also: potency is read from the fitted curve at half-maximal effect; % is scaled to controls: 0 for no effect and ±100 for the full control effect; nearly all actives have a fitted effect of over 60% in size
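Agonist response is measured as cAMP accumulation in an RXFP1-transfected HEK293T line under PDE4 inhibition. Values are scaled between buffer-only and 29 nM porcine relaxin, and EC50s come from standard Hill equation fits.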
Active calls of the source: *; i = inactive; ? = inconclusive; . = not tested or not shown; ! = a repeat was not active; [ ] = another dose, or the depositor's remark.

SMILES	gsp antagonist	Akt phos inh	RXFP1 antag	gsp agonist	RXFP1 ag
COc1ccc(-n2c(-c3ccc(C)cc3)n[nH]c2=S)cc1	-11.4%	i	-35.7	-0.4%	-0.5%
Cc1ccc(C(=O)Nc2sc3c(c2C#N)CCCCC3)cc1C	-8.1%	-95.2%*	-14.2	27.5%	3.0%
CCOc1ccccc1NC(=O)C1CCN(S(=O)(=O)c2cc(Br)cc3c2N(C(C)=O)CC3)CC1	.	.	5.7	.	13.1%
Cc1ccc(-c2nn(-c3ccccc3)cc2/C=C2\SC(=S)N(CC(=O)O)C2=O)cc1	?	i	8.1	-33.2%	-0.3%
O=c1[nH]c2sc3c(c2c2nncn12)CCCC3	35.5µM*	.	3.8	-0.3%	0.1%
Cc1ccc(NC(=O)CN(C)c2ccc(S(=O)(=O)N3CCN(C)CC3)cn2)cc1	4.5%	-101.6%*	-16.7	3.7%	0.5%
COc1cccc(N2CCN(C(=O)CCCCCn3c(=S)[nH]c4cc5c(cc4c3=O)OCO5)CC2)c1	-6.5%	i	?	-13.8%	?
CCOC(=O)c1ccc(NC(=O)C2CCCN(c3cnccn3)C2)cc1 (configuration not stated)	-4.1%	i	-61.4*!	-2.0%	-2.1%
CCN(CC)C(=O)COc1ccc(-c2nnc(N3CCCCC3)c3ccccc23)cc1	-24.7%	i	-8.0	18.9%	-1.5%
COc1ccc(CCNCc2c(C(=O)O)c(C)n(Cc3ccccc3C)c2C)c(OC)c1	.	.	-18.1	.	0.6%
O=C1c2cccnc2C(=O)N1Cc1ccc(S(=O)(=O)NCc2ccco2)s1	-0.6%	i	14.4	?	?
Cc1ccc(CC(=O)Nc2ccc(S(=O)(=O)Nc3nccc(C)n3)cc2)cc1	8.91µM*	i	-1.3	-15.4%	2.0%
Cc1ccc(-c2nc3ccc([N+](=O)[O-])cc3[nH]2)cc1	?	i	-17.4	17.7%	-1.8%
Cc1ccc2nc(SCC(=O)Nc3ccc(F)cc3)nc(=O)n2c1	17.5%	i	9.6	14.1µM*	21.6%
CS(=O)(=O)N(CCc1ccccc1)CC(=O)NCc1cccnc1	0.3%	-108.1%*	2.1	0.9%	1.0%
O=C(CSc1nnc(-c2ccncc2)o1)Oc1ccccc1	-7.3%	-91.5%*	6.2	-0.5%	1.6%
Cn1c(CCC(N)=O)nnc1SCC(=O)Nc1ccccc1C(=O)NC1CC1	-0.3%	i	-5.1	-3.1%	-1.9%
COC(=O)c1c(NC(=O)Cc2cccs2)sc2c1CCCC2	-7.2%	i	-12.7	-51.4%	1.8%
CNc1cc(CS(=O)c2ccccc2)nc(-c2ccccc2)n1 (configuration not stated)	4.7%	-123.4%*	5.2	-31.0%	0.0%
Cc1onc(-c2ccc(Cl)cc2Cl)c1-c1csc(N/N=C/c2ccccc2Cl)n1	-6.0%	i	-69.0*	4.8%	-0.3%
COc1ccc(NC(=O)CC2C(=O)N(C)C(=S)N2CCc2ccc(F)cc2)cc1 (configuration not stated)	-7.7%	i	-27.3	-17.6%[15.4 µM]	-0.2%
N=c1c(C(=O)NCc2ccc(F)cc2)cc2c(=O)n3ccccc3nc2n1CC1CCCO1 (configuration not stated)	3.7%	i	.	?	7.1%
CC(=O)Nc1cccc(NC(=O)CSc2cn(CC(=O)N(C(C)C)C(C)C)c3ccccc23)c1	.	.	-27.2	.	1.3%
Cc1nonc1NC(=O)CSc1nc2cc(Cl)ccc2c2c1CCCC2	-18.5%	-94.4%*	16.9	-2.7%	?
CCc1ccc(C(=O)NC2=NC(c3cc(OC)ccc3OC)CC(=O)N2)cc1 (configuration not stated)	.	.	-4.6	.	12.3%
SMILES	gsp antagonist	Akt phos inh	RXFP1 antag	gsp agonist	RXFP1 ag
CC(C)CC(=O)n1sc(NC(=O)c2ccccc2)nc1=O	28.2µM*	i	-15.4	-43.8%	0.3%
O=C(C1CCCCC1)N(Cc1cccnc1)c1nc2c(F)cc(F)cc2s1	.	.	-101.8*	.	2.0%
COc1cccc(CNC(=O)CCCn2c(=S)[nH]c3cc4c(cc3c2=O)OCO4)c1	10.5%	i	-70.9*	?	21.1%
C=CCn1c(C)cc(C)c(C#N)c1=O	10.4%	i	13.5	-12.4%	-3.9%
O=C(Nc1cccc(-c2nc3ccccc3s2)c1)C1=COCCO1	-26.8%	i	-79.9*	-2.1%	-0.8%
CCCCNc1cc(=O)n(C)c(=O)n1C	12.0%	i	-1.4	-2.1%	0.8%
CCOc1cc(C2C3=C(CCCC3=O)NC3=C2C(=O)CCC3)cc(Cl)c1O	6.0%	i	0.1	?	0.6%
Cc1cc(O)c(CN2CCN(c3ccc(F)cc3)CC2)c2oc(=O)cc(C)c12	.	.	-9.8	.	25.1µM*
COc1cc(-c2n[nH]c(=S)n2-c2ccc(C)cc2)cc(OC)c1OC	-8.0%	i	-13.5	14.1µM*	-1.1%
O=C(COc1ccc2ccccc2c1)NNC(=O)Cc1ccccc1	-23.7%	i	-120.0*	-4.9%	12.7%
CCC(=O)N1CCN(c2ccccc2NC(=O)Cc2ccc(Cl)cc2)CC1	4.0%	i	6.4	-23.5%	-0.2%
COC(=O)c1sc2nc(C)cc(C)c2c1N	8.8%	i	-13.6	23.1%	8.4%
CCC1SC(=NC(=O)c2ccc(Cl)c(Cl)c2)NC1=O (configuration not stated)	12.6µM*	i	-11.5	1.7%	-0.8%
COc1ccc(NC(=O)CCc2nnc3n(CC(C)C)c(=O)c4ccccc4n23)cc1	.	.	2.8	.	1.6%
Cn1c(=O)c2cc(S(=O)(=O)Nc3cc(C(=O)O)cc(C(=O)O)c3)ccc2n(C)c1=O	10.8%	i	1.8	?	22.3%
CC(=O)NC(c1ccc2ccccc2c1)c1ccc2cccnc2c1O (configuration not stated)	-2.2%	i	-69.9*	7.2%	1.6%
CCOc1ccc(NC(=O)N2CC3CCCN3c3ccccc32)cc1 (configuration not stated)	.	.	-60.8*	.	1.7%
CC(C)Cn1c(N)c(C(=O)COC(=O)c2ccccc2Cl)c(=O)n(C)c1=O	-32.6%	i	-7.3	-39.6%	1.2%
O=C(O)c1cccc(S(=O)(=O)Nc2ccc3oc(=O)sc3c2)c1	7.0%	-113.8%*	12.3	?	-5.2%
O=C(Nc1cc(C(F)(F)F)ccc1-n1cncn1)c1ccc(Cl)cc1	10.9%	-91.1%*	-16.8	-3.0%	1.7%
O=C(Nc1ccc(OC(=O)c2ccco2)cc1)c1ccco1	-9.1%	i	-1.2	-22.1%	0.0%
COc1ccc(CN2CCN(C(c3ccc(F)cc3)c3ccc(F)cc3)CC2)c(OC)c1OC	?	i	-105.7*	.	.
CCc1c(-c2ccccc2)nc2sc3c(c2c1N)CCCC3	35.5µM*	i	-31.8	6.1%[15.4 µM]	0.3%
CCOc1ccccc1NC(=O)CSc1ncc2c(n1)-c1ccccc1N(CC)S2(=O)=O	.	.	3.1	.	0.6%

From PubChem
